Measured values from ChEMBL document CHEMBL1961873, “Compounds: GSK PKIS; Assays: Nanosyn kinase panel” (2012).

Columns and labels:
[1] = target: T1, 3-phosphoinositide-dependent protein kinase 1 (Homo sapiens) (UniProt O15530); details: at 0.1 µM;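 note: values are mean inhibition of PDK1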
T1 sequence (whole entry): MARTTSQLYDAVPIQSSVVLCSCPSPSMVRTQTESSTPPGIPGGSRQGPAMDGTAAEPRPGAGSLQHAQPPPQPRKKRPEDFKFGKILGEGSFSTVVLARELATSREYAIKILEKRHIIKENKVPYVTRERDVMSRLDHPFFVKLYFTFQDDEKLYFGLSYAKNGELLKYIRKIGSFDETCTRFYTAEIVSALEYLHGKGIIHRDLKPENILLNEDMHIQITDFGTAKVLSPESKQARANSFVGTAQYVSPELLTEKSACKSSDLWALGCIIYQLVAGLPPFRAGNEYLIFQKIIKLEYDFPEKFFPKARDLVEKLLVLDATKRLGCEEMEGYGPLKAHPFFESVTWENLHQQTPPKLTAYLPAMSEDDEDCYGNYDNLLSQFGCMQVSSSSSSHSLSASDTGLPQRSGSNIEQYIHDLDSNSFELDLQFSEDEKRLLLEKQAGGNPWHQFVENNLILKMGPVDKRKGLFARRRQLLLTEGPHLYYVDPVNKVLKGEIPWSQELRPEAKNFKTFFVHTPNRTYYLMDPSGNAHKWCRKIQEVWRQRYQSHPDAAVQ

[2] = target: cAMP-dependent protein kinase catalytic subunit alpha (Homo sapiens) (UniProt P17612); details: at 0.1 µM
[3] = target: Protein kinase C alpha type (Homo sapiens) (UniProt P17252); details: at 0.1 µM
[4] = target: Protein kinase C alpha type (Homo sapiens) (UniProt P17252); details: at 1 µM
[5] = target: Protein kinase C beta type (Homo sapiens) (UniProt P05771); details: at 0.1 µM
Protein kinase C beta type (Homo sapiens), sequence (P05771 2-671 limits assumed): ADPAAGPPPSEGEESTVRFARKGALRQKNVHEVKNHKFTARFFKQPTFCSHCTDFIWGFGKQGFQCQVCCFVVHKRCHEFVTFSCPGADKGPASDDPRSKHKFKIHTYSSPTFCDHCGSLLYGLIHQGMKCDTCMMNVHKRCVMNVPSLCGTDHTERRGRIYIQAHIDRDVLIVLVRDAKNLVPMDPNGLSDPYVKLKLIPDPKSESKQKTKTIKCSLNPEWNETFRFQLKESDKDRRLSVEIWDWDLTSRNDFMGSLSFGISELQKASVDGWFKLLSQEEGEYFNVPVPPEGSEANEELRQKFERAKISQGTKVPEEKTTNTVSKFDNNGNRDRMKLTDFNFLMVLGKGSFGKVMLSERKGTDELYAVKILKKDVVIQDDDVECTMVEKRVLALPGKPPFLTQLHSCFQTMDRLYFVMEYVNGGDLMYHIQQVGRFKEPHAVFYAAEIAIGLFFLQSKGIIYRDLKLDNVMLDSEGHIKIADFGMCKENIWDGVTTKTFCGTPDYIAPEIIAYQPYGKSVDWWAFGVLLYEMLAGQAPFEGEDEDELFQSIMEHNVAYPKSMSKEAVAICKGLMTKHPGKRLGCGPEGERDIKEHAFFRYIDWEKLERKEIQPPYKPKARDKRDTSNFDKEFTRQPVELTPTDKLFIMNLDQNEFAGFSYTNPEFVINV

[6] = target: Protein kinase C beta type (Homo sapiens) (UniProt P05771); details: at 1 µM
[7] = target: Protein kinase C eta type (Homo sapiens) (UniProt P24723); details: at 0.1 µM
Protein kinase C eta type (Homo sapiens), sequence (P24723 whole entry): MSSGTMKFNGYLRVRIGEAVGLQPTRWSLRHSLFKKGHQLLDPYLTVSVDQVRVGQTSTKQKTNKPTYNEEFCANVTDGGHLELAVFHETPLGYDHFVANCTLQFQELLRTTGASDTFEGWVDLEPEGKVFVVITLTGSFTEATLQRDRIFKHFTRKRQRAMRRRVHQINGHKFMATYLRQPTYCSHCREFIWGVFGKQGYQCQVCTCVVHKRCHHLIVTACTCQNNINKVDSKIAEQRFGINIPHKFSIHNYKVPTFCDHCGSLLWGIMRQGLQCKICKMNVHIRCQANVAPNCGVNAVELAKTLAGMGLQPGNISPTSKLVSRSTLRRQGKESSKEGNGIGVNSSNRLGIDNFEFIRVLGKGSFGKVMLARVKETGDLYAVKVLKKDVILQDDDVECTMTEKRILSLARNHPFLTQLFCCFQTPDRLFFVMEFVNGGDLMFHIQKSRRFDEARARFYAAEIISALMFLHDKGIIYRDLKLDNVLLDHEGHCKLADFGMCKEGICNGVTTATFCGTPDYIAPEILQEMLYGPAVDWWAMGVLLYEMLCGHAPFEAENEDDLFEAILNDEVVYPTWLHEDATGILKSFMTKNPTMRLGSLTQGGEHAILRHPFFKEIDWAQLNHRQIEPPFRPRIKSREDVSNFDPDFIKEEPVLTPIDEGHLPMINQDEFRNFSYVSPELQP

[8] = target: Protein kinase C eta type (Homo sapiens) (UniProt P24723); details: at 1 µM
[9] = target: Protein kinase C gamma type (Homo sapiens) (UniProt P05129); details: at 0.1 µM;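 note: values are mean percent inhibition of PKC gamma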
[10] = target: cAMP-dependent protein kinase catalytic subunit alpha (Homo sapiens) (UniProt P17612); details: at 1 µM

| Compound | inhibition [1] | inhibition [2] | inhibition [3] | inhibition [4] | inhibition [5] | inhibition [6] | inhibition [7] | inhibition [8] | inhibition [9] | inhibition [10] |
| --- | --- | --- | --- | --- | --- | --- | --- | --- | --- | --- |
| CCn1c(-c2nonc2N)nc2c(C#CC(C)(C)O)ncc(OCC3CCNCC3)c21 | 2.18% | 44.1% | -1.9% | 13.4% | 29.9% | 64.4% | 83.7% | 97.8% | 6.74% |  |
| COc1cc2c(cc1Nc1nc(Nc3ccsc3C(N)=O)c3cc[nH]c3n1)N(C(=O)CN(C)C)CCC2 | 0.7% | 4.62% | 1.91% | 10.2% | -0.18% | 1.94% | 1.28% | 3.46% |  | 3.81% |
| COc1cccc(-n2ncc3c(N/N=C/c4ccncc4)ncnc32)c1 | 3.34% | 1.96% | 2.71% | 8.07% | 1.63% | 7.79% | 4.72% | 2.1% | 1.76% | 4.25% |
| CCn1c(-c2nonc2N)nc2c(C#CC(C)(C)O)ncc(OC[C@@H]3CCCN3)c21 | 0.24% | 68.7% | 2.42% | 18.4% | 30.1% | 61.3% | 87.1% | 96.3% | 9.3% | 81.2% |
| Fc1ccc(-c2ncn(C3CCNCC3)c2-c2ccnc(Oc3ccccc3)n2)cc1 | 0.7% | 7.46% | -3.5% | -0.8% | 0.95% | 8.43% | 3.65% | 1.37% | 0.03% | 43.6% |
| CCn1c(-c2nonc2N)nc2c(C#CC(C)(C)O)nc(O[C@@H](CN)c3ccccc3)cc21 | 3.51% | 80.3% | 15.8% | 69.7% | 44.8% | 71.4% | 96.3% | 99% | 54.7% | 81.6% |
| NS(=O)(=O)c1ccc(N/C=C2\C(=O)Nc3ccc4ncsc4c32)cc1 | 20.8% | 2.9% | 1.26% | 3.04% | -0.49% |  | 1.67% | 6.53% | 1.16% | 6.91% |
| COc1cc(C=NNc2ncnc3c2cnn3Cc2ccccc2)ccc1O | -3.37% | -0.54% | -0.63% | 3.5% | 0.36% | 3.19% | -5.63% | -0.89% | -2.68% | 5.93% |
| Cc1cc(-c2ccco2)cc(C)c1/C=C/c1cncc(-c2nn[nH]n2)c1 | -0.25% | -2.7% | 0.15% | 0.97% | -0.49% | 0.6% | 1.26% | 2.42% | 0.18% | 1.88% |
| NS(=O)(=O)c1ccc(-c2ccc3c(NC(=O)C4CC4)n[nH]c3c2)cc1 | 2.67% | 1.34% | 0.82% | 0.13% | -1.4% | -0.63% | 3.31% | -0.1% | -1.07% | 1.63% |
| Nc1nonc1-c1nc2cnccc2n1C1CCCCC1 | 0.3% | 19.5% | 2.45% | 38.4% | 31% | 65.3% | 42.3% | 88.5% | 8.45% |  |
| NC(=O)c1sc(-n2cnc3cc(C(F)(F)F)ccc32)cc1OCc1ccccc1Br | 2.62% | 2.16% | 0.19% | 1.07% | 0.86% | -1.32% | 3.02% | -0.28% | 0.48% | 1.95% |
| COc1cccc(COc2cc(-n3cnc4ccccc43)sc2C(N)=O)c1 | 12.1% | 2.47% | -0.54% | 0% | -0.69% | 0.94% | 0.43% | 1.12% | 1.09% | 0.86% |
| CCn1c(-c2nonc2N)nc2c(C#CCN)ncc(OCCCN)c21 | 1.2% | 7.1% | 1.06% | 4.21% | 14.7% | 47.8% | 19.6% | 73.4% | 3.97% |  |
